SNCA expr inh: Primary qHTS assay for inhibitors of alpha-synuclein gene (SNCA) expression | Potency, µM (highest dose often 57.2 µM), inactives show at the top dose activity change, negative = inhibition, usual class: inhibitors | HEK-293 SNCA-luciferase knock-in, luminescence, 24 h | 140,000 compounds, 0.17% hits;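 further: potency means the concentration at half of the fitted maximal effect; plate controls were DMSO cells for no effect and cell-free wells for full effect; nearly all actives have a fitted effect of over 45% in size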
SNCA viab count: GF-AFC viability counterscreen for inhibitors of alpha-synuclein gene (SNCA) expression; HEK-293-SNCA-luc viability, GF-AFC fluorescence, 24 h; Potency, µM (doses to about 57.1 µM), inactives show at the top dose activity change, negative = cytotoxicity, most hits filed as cytotoxic; 150,000 compounds, 0.12% hits;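 further: potency means the concentration at half of the fitted maximal effect; 0% = DMSO-treated cells and -100% = medium-only wells without cells; nearly all actives have a fitted effect of over 30% in size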
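Cytotoxicity counterscreen: after 24 h compound treatment of genome-edited SNCA-luciferase HEK-293 cells, live-cell protease substrate GF-AFC read by fluorescence after 30 min; activity scaled between DMSO (0%) and medium-only (-100%), curves Hill-fitted.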
IP6K1 inh: Primary qHTS assay for small molecule inhibitors of Inositol hexaphosphate kinase 1 (IP6K1). Inositol hexakisphosphate kinase 1 (Homo sapiens), Q92551. IP6K1 kinase, ADP-Glo luminescence, 2 h; stronger effect = lower value. activity change, % (series mostly up to about 58 µM). 140,000 compounds, 0.81% hits. AID 1645851, 2021; in the data active means activity change below about -25%; further: on the % scale 0 is the no-effect control and ±100 the full control effect
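ADP-Glo luminescence measures ADP made by human IP6K1 during a 2 h RT reaction with ATP/IP6 (mix at 1.3 mM/130 uM); top library doses 57.5 and 19.1 uM final.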
KDM5B inhibitor: Primary screen for KDM5B Histone Demethylases FDH-coupled qHTS | Lysine-specific demethylase 5B (Homo sapiens), Q9UGL1 | KDM5B demethylase, FDH-coupled NADH fluorescence (FDH is formaldehyde dehydrogenase) | Potency, µM (highest dose often 57.7 µM), most hits filed as inhibitors | 220,000 compounds, 2.6% hits | AID 1347165, 2019; further: potency means the concentration at half of the fitted maximal effect; 0% is about no effect; nearly all actives have a fitted effect of over 70% in size
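Here, H3K4me3 peptide (12.5 µM in substrate mix) is demethylated by KDM5BΔAP, 200 nM final, after 10 min compound exposure. Formaldehyde product is coupled through FDH (0.25 U/mL in mix) to NADH fluorescence; 30-min ΔRFU feeds dose-response curves.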
* marks the source's active call; other numbers are inactive results; i = inactive; ? = inconclusive; . = no result given; ! = a repeat was not active; [ ] = another dose, or the depositor's remark. In the library only some 2.8% were active in any assay of this set; here they are far more common. Unless noted, the call rests on the fitted dose curve; in most records, active means well fitted curve in the direction sought with a large enough effect; inconclusive means small, poorly fitted or top-dose-only effect, or another doubt; inactive means no such curve, though single readings can be large; an effect the other way counts as inactive or inconclusive.

SMILES	SNCA expr inh	SNCA viab count	IP6K1 inh	KDM5B inhibitor
Cc1noc(C)c1-c1cc2cc(CN(C)C)oc2c(NCc2cccnc2)n1	102.0%[87.6 µM]	-1.4%[87.6 µM]	14.4	i
COc1cc(C2c3c(oc4cc(C)c(C)cc4c3=O)C(=O)N2CCCN2CCOCC2)ccc1O (centres undefined)	7.0%	-9.0%	37.0	?
O=C(c1cncc(Br)c1)N1CCCC(Cc2nc(C3CCOCC3)no2)C1 (centres undefined)	4.7%	-4.7%	2.3	31.6µM*
O=C(O)CCCC(=O)N1CCN2C(=O)c3cc(-c4ccco4)ccc3NC(=O)[C@@H]2C1	20.3%[87.6 µM]	10.7%[87.6 µM]	3.1	39.8µM*
CC(=O)Nc1ccc(NC(=O)CCNc2c(-c3ccc(F)cc3)nc3cnccn23)cc1	-3.9%	27.4%	2.6	28.2µM*
O=C(Nc1cccc(OC(F)(F)F)c1)C1(CCO)CCN(c2ncccn2)C1 (centres undefined)	?	-20.2%	5.2	25.1µM*
COc1cccc(-c2ccc(C(=O)N3CCC(N[S+](=O)([O-])c4c(C)noc4C)CC3)cc2)c1	39.9%	8.6%[12.5 µM]	-2.9	.
CSc1ccc(NC(=O)c2cc3c(N4CCSCC4)nc(C)cn3n2)cc1	3.2%	-15.5%	9.6	i
O=C(Nc1cccc2[nH]ccc12)C(=O)N1CCCCC1	.	.	.	i
CC(C)=CCC1(CO)CCCN(CC(=O)N2CCCCCC2)C1 (centres undefined)	8.4%	-2.3%	-6.4	i
Cc1ccc(-c2ccc3nnc(CNC(=O)Cc4ccc(Cl)cc4)n3n2)cc1	?	-21.1%	-15.6	?
Cc1ccc(CN2CCCCCCNC(=O)[C@@H]3C[C@@H](C(=O)NCCc4cnc[nH]4)C[C@@H]32)o1	3.2%	-3.7%	13.1	?
COc1cccc(-c2cc3c(=O)n(CCNC(=O)c4ccc(Cl)cc4)ccn3n2)c1	3.9%	1.5%	-7.4	?
CCC(=O)N1CCN(c2nc3c(s2)CC(C(=O)Nc2ccc4c(c2)OCO4)CC3)CC1 (centres undefined)	17.3%	-5.3%	10.0	i
O=C(CCC1CCN(c2cc(NC3CC3)ncn2)CC1)NCc1ccccc1Cl	8.91µM*	7.4%	15.2	i
Cc1ccc(C(=O)N(CCCN)C(c2oc3cc(Cl)ccc3c(=O)c2Cc2ccccc2)C(C)C)cc1 (centres undefined)	.	29.9µM*	-1.5	.
O=C(c1ccccc1)N1CCN(C(=O)c2n[nH]c(=O)c3ccccc23)CC1	.	.	.	i
CNC(=O)c1cc(-c2ccc(OC)nc2)cc2c1OCCN2Cc1cccnc1	-4.5%[87.6 µM]	8.6%[87.6 µM]	-21.4	28.2µM*
COc1cccc(N2CCN(C(=O)c3cnn(-c4cccc(F)c4)c3-n3cccc3)CC2)c1	.	.	.	i
O=C(Nc1ccc(F)c(Cl)c1)c1cc2n(n1)CC(c1ccc(Cl)cc1)OC2 (centres undefined)	0.4%	-2.4%	11.3	25.1µM*
O=C(c1ccccc1Cl)N1CCCC2(C1)Nc1cccnc1NC2=NC1CCCC1 (centres undefined)	6.4%	2.0%	2.6	?
c1ccc(CC2CCN(Cc3nnc4cc(-c5nc(-c6ccccc6)no5)ccn34)CC2)cc1	73.7%	0.9%	39.6	i
CS(=O)(=O)Cc1ccc(C(=O)NCc2ccc(F)cc2)cc1	.	.	.	i
Cc1c(C(=O)Nc2ccc3oc(-c4ccc(F)cc4)nc3c2)cccc1[N+](=O)[O-]	.	.	.	i
Cc1ccc(NC(=O)N2CCc3c(c4ccccc4n3C)C2)cc1	37.9%	2.8%	4.6	22.4µM*
SMILES	SNCA expr inh	SNCA viab count	IP6K1 inh	KDM5B inhibitor
CCCN(CC(=O)N(C)C)C(=O)c1cc(-c2ccco2)nc2ccccc12	.	.	.	i
COc1ccccc1CC(=O)NC1CCN(c2cc(-c3ccccc3)[nH]n2)C1 (centres undefined)	19.7%	-5.2%	2.1	15.8µM*
CCc1nc(-c2c3n(c(=O)n(Cc4cc(=O)n5ccccc5n4)c2=O)CCCC3)no1	-23.8%	0.9%	4.7	22.4µM*
CCn1nc(C)c(-c2cc(C(=O)NCC3Cn4cccc4CN3C)no2)c1C (centres undefined)	2.5%	-10.2%	-10.2	?
Cc1cc(C(=O)NCC2Cn3cccc3CN2C)nn1C (centres undefined)	5.4%	-0.3%	5.0	25.1µM*
c1cncc(CN2CCC[C@H]2c2nc(-c3ccnc(N4CCCC4)c3)no2)c1	13.1%[87.6 µM]	0.7%[87.6 µM]	9.5	35.5µM*
CC(=O)N1CCN(c2cc(-c3noc([C@@H]4CCCN4Cc4ccccc4C)n3)ccn2)CC1	?	?	-8.4	20µM*
O=C([C@@H]1CCCN1c1nccc(Nc2ccccc2Cl)n1)N1CCC(c2ccccc2)CC1	?	-4.4%[12.5 µM]	-4.7	.
Cc1nnc([C@@H]2CC(F)(F)CN2C(=O)c2cccc3[nH]ccc23)o1	23.2%	7.4%	14.2	28.2µM*
N#Cc1ccc(CN2CCC[C@H]2c2nc(-c3ccnc(N4CCOCC4)c3)no2)cc1	-0.3%[87.6 µM]	-14.0%[87.6 µM]	9.5	35.5µM*
COc1cccc(-c2cccc(COc3cnc4c(ccn4CC(=O)O)c3)c2)c1F	?	0.5%[87.6 µM]	-22.4	35.5µM*
CCNC(=O)N1CCC(Cc2ccc(C(=O)Nc3cccc(F)c3)cc2)CC1	169.0%	-10.7%	-4.1	i
COc1ccc(C(=O)Nc2ccc3c(c2)CN(Cc2ccc(F)cc2)C(=O)C(C)O3)c(OC)c1 (centres undefined)	?	?	-11.2	31.6µM*
COc1ccc(CN2Cc3[nH]cnc3C[C@H]2C(=O)NCc2ccc(Cl)cc2)c2ccccc12	?	?	0.8	?
COCCNC(=O)C1(C)CCc2cnc(Nc3ccccc3)nc21 (centres undefined)	-33.2%[87.6 µM]	-13.7%[87.6 µM]	-4.3	i
CC(=O)Nc1ccc(NC[C@@H]2C=C(C)[C@H](Cc3nnc(C)o3)C[C@H]2C(C)C)cn1	6.0%[87.6 µM]	-10.1%[87.6 µM]	16.1	i
COc1ccc(OC)c(CN2CCNc3cnc(OCc4cccnc4)cc3C2)c1	22.2%[87.6 µM]	2.9%[87.6 µM]	-6.3	39.8µM*
Cc1ccc(C(=O)N2CCc3cn(C)c4cccc(c34)C2)cc1	56.7%	8.6%	-2.5	?
CN(C(=O)C(=O)Nc1ccc2nc3n(c(=O)c2c1)CCCCC3)c1cccc(C(F)(F)F)c1	2.5%	-0.8%	-14.0	i
CCCc1nc(SC)ncc1C(=O)NCc1ccc(C)cc1	.	.	.	i
C[S+](=O)([O-])NC1CCN(c2nc3ncccc3o2)CC1	?	18.1%[87.6 µM]	-12.3	35.5µM*!
O=C(c1nnc(CNc2ccccn2)n1-c1cccnc1)N1CCC[C@@H]1C(c1ccccc1)c1ccccc1	-10.8%	2.7%	0.5	12.6µM*
COc1cc(F)ccc1-c1ccnc2nc(CC(C)C)nn12	-28.1%	4.9%	10.5	28.2µM*
O=C1N(c2ccccc2)c2ccccc2C12CCN(Cc1ccc(C(F)(F)F)cc1)C2 (centres undefined)	-9.3%	0.9%	-17.5	i
CCCNc1cc(N2CCC(CCC(=O)NCc3cccc(OC)c3)CC2)ncn1	2.24µM*	2.0%	15.6	i
SMILES	SNCA expr inh	SNCA viab count	IP6K1 inh	KDM5B inhibitor
Cc1nn(Cc2ccccc2)c(C)c1[C@@H]1C=C[C@@H](NC(=O)c2ccc(F)c(Cl)c2)C1	?	?	-11.8	28.2µM*
COc1ccc(C(=O)NCC(=O)N2CCN(c3ccccn3)CC2)c(C)c1	-15.4%	-5.8%	7.4	22.4µM*
CCc1noc(-c2ccn3c(CNC(=O)c4cc(C)ccc4C)nnc3c2)n1	5.8%	-10.6%	-1.4	25.1µM*
COc1ccccc1-c1ccc(CN2CCCCC2C(=O)NC(C)C)cc1 (centres undefined)	.	.	10.7	.
CC(=O)Nc1cc(C(=O)N2CCC(C)CC2)c2ccc(C)nc2c1	?	-8.7%	11.9	22.4µM*
CNC(=O)[C@@H]1CN(C(=O)c2sccc2C)C[C@H]1c1nc(COC)no1	-15.5%	6.4%	14.3	i
Fc1ccc(-c2ccc3ncc(Nc4ccncc4)n3n2)cc1	8.0%[87.6 µM]	3.1%[87.6 µM]	-2.0	i
